# Hits are enriched below; roughly 3.2% of the tested compounds scored in any of these assays.
# S16 F2sN tox: S16 Schwann cell cytotoxicity | Potency, µM (top dose mostly 57.5 µM), for inactives: at the highest dose activity change, negative = cytotoxicity, usual class: cytotoxic | AID 1508642 | S16 Pmp22-F2sN Schwann cells viability, CellTiter-Glo, 24 h | actives 0.48% (n = 43,000); note: potency is the fitted concentration of half-maximal effect; % is set by controls: 0 for no effect and ±100 for the full control effect; nearly all actives have a fitted effect of over 65% in size
#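 Luminescence from CellTiter-Glo, read by CCD camera after a 15 min room-temperature incubation, served as the viability signal. Reporter Schwann cells (S16 Pmp22-F2sN) had been treated with pin-transferred compounds for 24 h at 37C.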
# p53null 39C kill: p53 null cell cytotoxicity, nonpermissive temperature. AID 904. H1299 p53-null (neo) cells, 39C, ATPlite viability, 24 h. actives 0.97% (n = 55,000). Potency, µM (series often up to 46.1 µM), without a hit: at the highest dose activity, negative = cell killing, usual class: cytotoxic;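 note: potency is the fitted concentration of half-maximal effect; 0% = DMSO only and -100% = full killing by 100 µM tamoxifen; nearly all actives have a fitted effect of over 50% in size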
#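 Temperature-shift cytotoxicity format: compound titrations on p53-null or A138V-expressing H1299 cells held 24 hr at 39C, cell ATP then measured, AC50 from Hill model.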
# p53null 32C kill: selectivity test: cytotoxicity in p53 null cells, permissive temperature; actives 0.62% (n = 55,000); AID 903; H1299-neo p53 null cells, ATP luminescence, 24 h, 32C; Potency, µM (top dose mostly 46.1 µM), for the others: at the top dose activity change, negative = cytotoxicity, actives largely listed as cytotoxic;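 note: potency is the fitted concentration of half-maximal effect; 0% = DMSO only and -100% = full killing by 100 µM tamoxifen; nearly all actives have a fitted effect of over 55% in size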
#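 AC50 values derive from Hill modelling of qHTS concentration-response data (up to 46 uM) in H1299-neo cells. Cells were treated 24 h at 32C following overnight attachment at 37C; viability was read as cellular ATP.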
# PMP22 txn prim: modulates PMP22 transcription in S16 Schwann cells. S16 Pmp22-F2sN Schwann cells (luciferase reporters placed in the Pmp22 gene), FLuc/NLuc coincidence luminescence, 24 h. Potency, µM (doses to about 57.5 µM), without a hit: top-dose activity change, negative = inhibition, hits mostly inhibitors. actives 2% (n = 43,000); active = clear falling dose curves in both reporters; inconclusive = both reporters move, but less clearly or upward; inactive = either reporter flat; the % is the NLuc reporter signal; note: potency is the fitted concentration of half-maximal effect; % is set by controls: 0 for no effect and ±100 for the full control effect
#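 Schwann cells carrying the coincidence reporter were exposed to library compounds for 24 h at 37C, then lysed and read for FLuc and, after quenching, NLuc luminescence on a CCD imager.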
# mTORC1 inh: mTORC1 pathway inhibition measured by phospho-rpS6. actives 0.78% (n = 44,000). Tsc2-/- p53-/- MEF, phospho-rpS6 immunofluorescence/PI, 24 h. AID 493208. Potency, µM (highest dose often 38.3 µM), without a hit: top-dose activity change, negative = inhibition, most hits filed as inhibitors;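 note: potency is the fitted concentration of half-maximal effect; plate controls were DMSO for no effect and rapamycin for full effect; nearly all actives have a fitted effect of over 50% in size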
#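 Immunofluorescence of rpS6 phosphorylation in Tsc2-/-, p53-/- MEFs after 24 h compound exposure, normalized to propidium iodide signal. Activity is expressed as % positive cells, thresholded with 7.5 nM rapamycin.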
# NLuc saturating: inhibits NanoLuc at saturating substrate, PMP22 counter-screen. shares compounds with PMP22 txn prim. Secreted NLuc enzyme (filtered S16 cell medium), Nano-Glo luminescence. Potency, µM (top dose mostly 57.5 µM), for inactives: top-dose activity change, negative = inhibition, usual class: inhibitors. actives 4% (n = 690); note: potency is the fitted concentration of half-maximal effect; % is set by controls: 0 for no effect and ±100 for the full control effect
# NLuc Km counter: NanoLuc inhibition at Km substrate, PMP22 artifact check; Potency, µM (series often up to 57.5 µM), for the others: at the top dose activity change, negative = inhibition, usual class: inhibitors; shares compounds with PMP22 txn prim; actives 5% (n = 690); secreted NLuc enzyme, coelenterazine luminescence, Km conditions; note: potency is the fitted concentration of half-maximal effect; % is set by controls: 0 for no effect and ±100 for the full control effect
# FLuc ctr PMP22: inhibits firefly luciferase, PMP22 counter-screen; purified P. pyralis FLuc, luminescence, 10 min; Potency, µM (doses to about 57.5 µM), inactives show top-dose activity, negative = inhibition, actives largely listed as inhibitors; shares compounds with PMP22 txn prim; 690 tested, under 10 active; AID 1508640; note: % of control where 0% means no effect
# Target sequence (P08659 whole entry, looked up): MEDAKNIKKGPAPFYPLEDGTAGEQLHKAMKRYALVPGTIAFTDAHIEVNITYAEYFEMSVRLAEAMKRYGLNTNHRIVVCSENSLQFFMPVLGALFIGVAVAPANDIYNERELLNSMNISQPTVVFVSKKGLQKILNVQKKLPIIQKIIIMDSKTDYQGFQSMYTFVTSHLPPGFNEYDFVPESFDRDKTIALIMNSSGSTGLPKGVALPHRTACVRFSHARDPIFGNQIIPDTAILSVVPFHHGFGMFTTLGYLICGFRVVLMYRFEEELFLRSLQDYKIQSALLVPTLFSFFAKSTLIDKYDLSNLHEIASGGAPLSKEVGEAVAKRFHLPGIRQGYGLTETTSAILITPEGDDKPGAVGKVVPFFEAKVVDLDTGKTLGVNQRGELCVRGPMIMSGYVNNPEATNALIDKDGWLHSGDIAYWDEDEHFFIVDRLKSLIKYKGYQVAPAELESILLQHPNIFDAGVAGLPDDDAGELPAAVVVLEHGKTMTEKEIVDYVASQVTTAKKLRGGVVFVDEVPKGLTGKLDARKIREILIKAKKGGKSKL
# S16 F2sN tox cnf: S16 Schwann cell cytotoxicity, confirmatory; S16 Schwann cells viability, CellTiter-Glo ATP luminescence, 24 h; Potency, µM (series often up to 57.5 µM), for the others: at the top dose activity change, negative = viability loss, most hits filed as cytotoxic; AID 1508641; actives 7% (n = 690); shares compounds with PMP22 txn prim; note: potency is the fitted concentration of half-maximal effect; % is set by controls: 0 for no effect and ±100 for the full control effect
# PMP22 txn conf: confirmation of modulators of PMP22 gene transcription in S16 cells. shares compounds with PMP22 txn prim. S16 Schwann cells Pmp22-F2sN, dual luciferase, 24 h. Potency, µM (titrated, usually from 57.5 µM), for inactives: at the top dose activity change, negative = inhibition, actives largely listed as inhibitors. actives 22% (n = 690). AID 1508646; active = clear falling dose curves in both reporters; inconclusive = both reporters move, but less clearly or upward; inactive = either reporter flat; the % is the FLuc reporter signal; note: potency is the fitted concentration of half-maximal effect
# PMP22 HiBiT cnf: rat PMP22 protein level modulation, confirmatory; AID 1508647; 95 tested, under 10 active; shares compounds with PMP22 txn prim; Potency, µM (top dose mostly 27.9 µM), without a hit: top-dose activity change, negative = inhibition, hits mostly inhibitors; S16 Schwann cells Pmp22-HiBiT, luminescence, 48 h
# Target sequence (P25094 whole entry, looked up): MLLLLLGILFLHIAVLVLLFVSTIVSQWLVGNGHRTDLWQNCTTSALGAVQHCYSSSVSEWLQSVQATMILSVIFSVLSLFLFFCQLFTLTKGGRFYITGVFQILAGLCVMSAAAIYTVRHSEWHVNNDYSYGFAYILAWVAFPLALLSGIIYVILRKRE
# Numbers without * were called inactive; ? = inconclusive; / = not tested or not shown. Unless noted, calls come from the whole dose curve; as a rule, active = well fitted curve in the direction sought with a large enough effect; inconclusive = small, poorly fitted or top-dose-only effect, or another doubt; inactive = no such curve, though single readings can be large; an effect the other way counts as inactive or inconclusive.
SMILES,S16 F2sN tox,p53null 39C kill,p53null 32C kill,PMP22 txn prim,mTORC1 inh,NLuc saturating,NLuc Km counter,FLuc ctr PMP22,S16 F2sN tox cnf,PMP22 txn conf,others
CCC1=Nc2cc(C(=O)NCCN(CC)CC)ccc2Sc2ccccc21,-12%,4%,21%,17µM*,?,-19%,0%,-6%,-28%,?,
O=C(NCCc1ccc(Cl)cc1)c1ccc(Cn2c(=O)[nH]c3ccccc3c2=O)cc1,-23%,4%,15%,3.2µM*,-19%,-3%,-2%,-9%,-30%,?,
CCc1nn2c(=O)cc(COC(=O)c3ccccc3NC(=O)COc3ccc(F)cc3)nc2s1,-16%,0%,-16%,-3%,15%,/,/,/,/,/,
COc1ccccc1NC(=O)C1=C(C)Nc2nc(SCc3ccccc3F)nn2C1c1cccs1 (stereo unspecified),21%,?,-17%,?,0%,/,/,/,/,/,
O=C(CSc1ncc(S(=O)(=O)c2ccc(Br)cc2)c(=O)[nH]1)NCc1ccc(Cl)cc1,3%,-8%,1%,1%,4%,/,/,/,/,/,
COc1ccc(-c2cc(C(F)(F)F)n3nc(C)c(-c4ccccc4)c3n2)cc1OC,23%,-12%,2%,11µM*,-11%,0%,2%,5%,-7%,?,
COC(=O)CS(=O)(=O)c1nc2ccccc2nc1N1CCCCC1,?,32%,13%,11µM*,?,?,?,-10%,29%,9.9µM*,PMP22 HiBiT cnf=?
COc1ccc(CCNC(=O)Cn2c(-c3cccs3)cc3cc(F)ccc32)cc1OC,9%,6%,?,?,-10%,/,/,/,/,/,PMP22 HiBiT cnf=?
CC(C)c1nnc(NC(=O)c2nc(SCc3ccc(F)cc3)ncc2Cl)s1,8%,-13%,-12%,-4%,-3%,/,/,/,/,/,
CCc1ccc(NC(=O)Cn2c(=O)n(-c3ccc(OC)cc3)c(=O)c3ccc(C(=O)NCc4ccc(C)cc4)cc32)cc1,-8%,?,?,13µM*,?,-2%,6%,-1%,?,12µM*,PMP22 HiBiT cnf=?
CCOc1cc(C2CC(=O)Nc3cc4c(cc32)OCCO4)ccc1O (stereo unspecified),?,-8%,8%,-30%,-1%,/,/,/,/,/,
COc1ccccc1N1CCN(CCCNC(=O)c2nnc(Cc3c(F)cccc3Cl)o2)CC1,-3%,1%,5%,13µM*,-8%,-1%,1%,10%,-9%,-23%,
COc1ccccc1N1CCN(c2csc3ccc(Cl)cc3c2=O)CC1,9%,5%,8%,-22%,-5%,/,/,/,/,/,
Cc1ccc(NC(=O)Cn2c(=O)n(-c3ccc(C)cc3)c(=O)c3ccc(C(=O)NCc4ccccc4Cl)cc32)cc1,?,?,-24%,4.5µM*,-9%,-5%,13%,-2%,22µM*,5.1µM*,PMP22 HiBiT cnf=?
CC(C)Oc1ccc(CNC(=O)Cc2ccc(NC(=O)N3CCSc4ncccc43)cc2)cc1,-3%,-3%,-9%,-11%,0%,/,/,/,/,/,
CCCCNC(=O)C1CCN(Cc2nc(-c3ccc(OC)c(OC)c3)oc2C)CC1,19%,-22%,1%,-5%,-24%,/,/,/,/,/,
CCNc1nc(NC(C)(C)C)nc(Oc2ccc(=O)n(-c3ccccc3)n2)n1,-1%,-6%,0%,?,-9%,-9%,-3%,-7%,-13%,-33%,
Cc1ccc(CSc2nc3ccc(NC(=O)COc4ccc(F)cc4)cc3s2)cc1,7%,-11%,1%,-8%,-1%,/,/,/,/,/,
Cc1ccc(OCC(=O)Nc2ccc3nc(SCC(=O)N4CCOCC4)sc3c2)cc1,2%,-18%,0%,-20%,-9%,/,/,/,/,/,
CCCCCOc1ccccc1CN1C(=O)C(=O)c2cc(C)ccc21,0%,?,2%,14µM*,?,?,?,-1%,-6%,?,
COc1cccc(-n2c(=O)[nH]cc(C(=O)Nc3ccc4c(c3)OCCO4)c2=O)c1,/,21%,18%,/,/,/,/,/,/,/,
COC(=O)c1cc2oc3ccccc3c2n1Cc1cc(C)ccc1C,17%,-8%,5%,-17%,0%,/,/,/,/,/,
O=C(COCc1cc(-c2cccs2)on1)N1CCN(c2cccc(Cl)c2)CC1,-18%,-28%,8%,?,-8%,/,/,/,/,/,
CCN1CCOC(=O)C1CC(=O)Nc1cc(Cl)ccc1C (stereo unspecified),?,/,/,11µM*,?,-8%,0%,-6%,?,?,
CCc1ccc(Nc2nc3c(S(=O)(=O)c4ccc(C)cc4)nnn3c3ccsc23)cc1,3%,-20%,7%,5.8µM*,-11%,-10%,?,3%,?,-39%,
CCN(c1ccccc1)S(=O)(=O)c1ccc2[nH]cc(C(=O)NCc3ccc(C)cc3)c(=O)c2c1,0%,28%,0%,13µM*,-5%,-8%,-2%,5%,-9%,-11%,

# Screens: PubChem, National Center for Advancing Translational Sciences (NCATS)
